Experimental data: PubChem BioAssay (NCATS)
Results filed as inconclusive are left out. Activity calls are given as the source filed them. Calls come from the whole dose curve; as a rule, active = well fitted inhibition curve with a large enough effect; inconclusive = small, poorly fitted or top-dose-only effect; inactive = flat fitted curve, though single readings scatter.

System: KB-3-1
Assay: Cytotoxic Profiling of Annotated Libraries Using Quantitative High-Throughput Screening (AID 1296008); note: nearly all actives have a fitted effect of over 60% in size
Details: Five cell lines viability, CellTiter-Glo ATP luminescence, 48-72 h; max response: active compounds read low
Procedure, shortened: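 Compounds were pin-transferred onto cells and incubated 48 or 72 hr at 37 degree Celsius, 95% humidity. CellTiter-Glo was added, plates sat 10 min at room temperature, then ATP-coupled luminescence was imaged as the viability read-out.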
% is set by controls: 0 for no effect and ±100 for the full control effect.

Compound	outcome	max response
COc1cccc(Cn2ncc3c4sc(S(C)=O)cc4n(C)c3c2=O)c1 (centres undefined)	inactive	
CC(C)CC(=O)O[C@@H]1O[C@H](CO)[C@@H](O[C@H]2O[C@H](C)[C@@H](N[C@H]3C=C(CO)[C@@H](O[C@H]4O[C@H](CO)[C@@H](O[C@H]5O[C@H](CO)[C@@H](O[C@H]6O[C@H](CO)[C@@H](O)[C@H](O)[C@H]6O)[C@H](O)[C@H]5O)[C@H](O)[C@H]4O)[C@H](O)[C@H]3O)[C@H](O)[C@H]2O)[C@H](O)[C@H]1O	inactive	
COc1ccc(C2COc3cc(O)ccc3C2)c(O)c1OC (centres undefined)		1.88% (inactive)
CCN1CCN(C(=O)N[C@@H](C(=O)N[C@@H]2C(=O)N3[C@@H]2SC(C)(C)[C@@H]3C(=O)O)c2ccccc2)C(=O)C1=O	inactive	
COc1ccc(/C=C/C(N)=O)cc1OC	inactive	
N[C@@H](CC(=O)Nc1ccc(Oc2cc(F)c(F)cc2Br)cc1)C(=O)O		-3.53% (inactive)
COc1cc(O)cc2c1C(=O)OC(C)C2 (centres undefined)		3.07% (inactive)
COc1cc(/C=C/C(=O)O[C@@H]2C[C@](O)(C(=O)O)C[C@@H](O)[C@H]2O)ccc1O	inactive	
Cc1cn(C[C@H](N)C(=O)O)c(=O)n(Cc2ccsc2C(=O)O)c1=O	inactive	
CC(O)C1CCC2C3CCC4CC(OC5OC(C(=O)O)C(O)C(O)C5O)CCC4(C)C3CCC12C (centres undefined)		-9.6% (inactive)
C/C=C1/[C@H](O[C@@H]2O[C@H](CO)[C@@H](O)[C@H](O)[C@H]2O)OC=C2C(=O)O[C@@H]3C[C@@H](C(C)CO)[C@H](COC(=O)C[C@H]21)[C@H]3C (some centres undefined)	inactive	
COc1ccc(NC(=O)c2ccc(-c3ccc(C(N)=O)cc3C)cc2)cc1N1CCN(C)CC1		1.64% (inactive)
Cc1cccc(-c2nn3c(c2-c2ccnc4ccc(C(N)=O)cc24)CCC3)n1	inactive	
CC1(C)CC[C@]2(C(=O)OC3OC(CO)C(O)C(O)C3O)CC[C@]3(C)C(=CCC4[C@@]5(C)C[C@@H](O)[C@H](OC6OC(C(=O)O)C(O)C(O)C6O)C(C)(C)C5CC[C@]43C)[C@@H]2C1 (some centres undefined)		7.37% (inactive)
O=C(NCC(=O)N1CCCC1)Nc1ccc2ccccc2c1	inactive	
O=C(c1c2ccccc2cc2ccccc12)N1CCC(N2CCC[C@@H](C(=O)N3CCOCC3)C2)CC1	inactive	
CC(C)c1ccc2c(c1)C(O)CC1C(C)(CO)CCCC21C (centres undefined)		9.46% (inactive)
C=CCc1cc(OC)c(OC(C)C(O)c2ccc(O)c(OC)c2)c(OC)c1 (centres undefined)		-7.75% (inactive)
COc1cc(O)cc(O[C@@H]2O[C@H](CO)[C@@H](O[C@@H]3OC[C@](O)(CO)[C@H]3O)[C@H](O)[C@H]2O)c1OC	inactive	
CC1(C)COC(=O)[C@@H]1O[C@@H]1O[C@H](CO)[C@@H](O)[C@H](O)[C@H]1O	inactive	

Compound	outcome	max response
C[C@@H]1O[C@@H](O[C@H]2[C@@H]3C=CO[C@@H](O[C@@H]4O[C@H](CO)[C@@H](O)[C@H](O)[C@H]4O)[C@@H]3[C@@]3(CO)O[C@@H]23)[C@H](O)[C@H](O)[C@H]1OC(=O)/C=C/c1ccc(O)cc1		-5.93% (inactive)
Cc1c(NC(=O)N2CCOCC2)ccc2c1c1ccccc1n2C(C)C		3.33% (inactive)
COC(=O)C1=COC(OC2OC(CO)C(O)C(O)C2O)C2C(COC(=O)/C=C/c3ccc(O)c(O)c3)C(O)C(O)C12 (centres undefined)	inactive	
O=C(OC[C@H]1O[C@H](O[C@]2(CO)O[C@H](CO)[C@@H](O)[C@@H]2O)[C@H](O)[C@@H](O)[C@@H]1O)c1ccc(O)cc1		0.316% (inactive)
C=CC(C)(O)C1CC2C3(C)CCCC(C)(C)C3C(O)C(O)C2(C)O1 (centres undefined)	inactive	
CC1CC(=O)[C@]2(O)C(C(=O)OCCc3ccc(O)c(O)c3)=CO[C@@H](O[C@@H]3O[C@H](CO)[C@@H](O)[C@H](O)[C@H]3O)[C@H]12 (some centres undefined)		8.6% (inactive)
COc1cc(O)cc2c1C(=O)OC(C)CCCCCCC2 (centres undefined)	inactive	
C=C(C)[C@H]1CC[C@]2(C(=O)O)CC[C@]3(C)C(CCC4[C@@]5(C)CCC(=O)C(C)(C)C5CC[C@]43C)C12 (some centres undefined)		-14.2% (inactive)
OCC1OC(Oc2cc(O)cc(/C=C/c3ccc(OC4OC(CO)C(O)C(O)C4O)cc3O)c2)C(O)C(O)C1O (centres undefined)		5.55% (inactive)
CC(C)[C@](O)(c1ccc2cc(OC(F)F)c(OC(F)F)cc2c1)c1cn[nH]n1		-6.26% (inactive)
C/C=C1/[C@H](O[C@@H]2O[C@H](CO)[C@@H](O)[C@H](O)[C@H]2O)OC=C(C(=O)OC)[C@H]1CC(=O)OCCc1ccc(OC(=O)C[C@@H]2C(C(=O)OC)=CO[C@@H](O[C@@H]3O[C@H](CO)[C@@H](O)[C@H](O)[C@H]3O)/C2=C/C)cc1	inactive	
C/C(=C/CO)CC[C@H]1[C@]2(C)C[C@H](O)CC(C)(C)[C@H]2CC[C@]1(C)O		3.57% (inactive)
C[C@@H]1O[C@@H](O[C@@H]2\C=C/C=C\C=C/C=C\C[C@H](C)OC(=O)/C=C\[C@H]3O[C@@H]3C[C@H](O)C[C@]3(O)C[C@@H](O)[C@@H](C(=O)O)[C@H](C2)O3)[C@H](O)[C@H](N)[C@@H]1O	inactive	
COc1cc(C)c(C(=O)O[C@@H]2[C@H](O)[C@@H](CO)O[C@H]2n2ccc(=O)[nH]c2=O)c(OC)c1	inactive	
C=C(CCO)C(=O)OCC1OCC(OC(=O)C(=C)CCO[C@@H]2O[C@H](CO)[C@@H](O)[C@H](O)[C@H]2O)C(O)C1O (some centres undefined)		4.34% (inactive)
COc1ccc(/C=C/C(=O)N2CCCC2)cc1		2.27% (inactive)
C[C@@H]1O[C@@H](OC[C@H]2O[C@@H](OCc3ccccc3)[C@H](O)[C@@H](O)[C@@H]2O)[C@H](O)[C@H](O)[C@H]1O		-7.21% (inactive)
CC(=O)O[C@@H]1C=C2[C@H](CC[C@@]3(C)[C@@]2(O)CC[C@H]2Cc4c([nH]c5ccccc45)[C@@]23C)O[C@@H]1C(C)(C)O		6.54% (inactive)
Cc1cc(Cn2cnc3c2CC(C(=O)O)N(C(=O)C(c2ccccc2)c2ccccc2)C3)ccc1N(C)C (centres undefined)		5.82% (inactive)
